Screening data (PubChem)
APOBEC3A inh – blocks human APOBEC3A ssDNA deamination; inhibition, % at 20 µM; recombinant A3A, FAM/TAMRA ssDNA deamination fluorescence; P31941; 330,000 tested, 0.41% active;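 active means at least 40% inhibition at 20 µM here, with at most 30% in a related deaminase screen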;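 further: plate controls were A3A with DMSO for no effect and wells lacking A3A enzyme for full effect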
Target sequence (P31941 whole entry, looked up): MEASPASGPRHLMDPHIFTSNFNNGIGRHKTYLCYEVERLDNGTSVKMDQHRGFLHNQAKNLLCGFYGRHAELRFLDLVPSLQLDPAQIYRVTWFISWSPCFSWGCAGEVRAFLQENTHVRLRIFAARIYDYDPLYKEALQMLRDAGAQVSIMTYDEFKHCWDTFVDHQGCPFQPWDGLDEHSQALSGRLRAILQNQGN
rCAG binder – r(CAG) repeat RNA binding | inhibition, % at 3 µM | 370,000 tested, 1.3% active | TO-PRO-1 dye displacement fluorescence | AID 651821;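 active means inhibition above the plate cutoff, the mean of all test compounds on that plate plus 3 SD, cut at about 35% in these data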;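 further: 0% = DMSO alone and 100% = 100 µM mitoxantrone as full dye displacement; higher means more dye released from RNA so lower well fluorescence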
APOBEC3G inh – APOBEC3G (human) deaminase inhibition | Q9HC16 | recombinant A3G, ssDNA deamination FAM/TAMRA fluorescence | inhibition, % at 20 µM | 330,000 tested, 0.28% active | AID 493012;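 active means inhibition of at least 40% at 20 µM, with no more than 30% in the related APOBEC3A deaminase screen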;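 further: plate controls were DMSO wells with A3G for no effect and wells lacking A3G enzyme for full effect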
Target sequence (Q9HC16 whole entry, looked up): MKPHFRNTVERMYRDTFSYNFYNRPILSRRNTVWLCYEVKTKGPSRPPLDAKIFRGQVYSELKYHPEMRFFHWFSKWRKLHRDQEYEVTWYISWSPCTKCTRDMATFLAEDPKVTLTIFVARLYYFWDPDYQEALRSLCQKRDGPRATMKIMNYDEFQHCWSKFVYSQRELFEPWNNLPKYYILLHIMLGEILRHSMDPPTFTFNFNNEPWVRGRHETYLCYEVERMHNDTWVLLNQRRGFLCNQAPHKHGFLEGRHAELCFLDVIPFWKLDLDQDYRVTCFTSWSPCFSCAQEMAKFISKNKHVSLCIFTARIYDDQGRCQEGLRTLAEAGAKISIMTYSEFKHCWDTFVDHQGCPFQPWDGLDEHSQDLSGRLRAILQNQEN
aDG glyco up – increases alpha dystroglycan glycosylation. AID 624168. activation, % at 10 µM. Pro5-aDG cells, alpha-DG glycosylation AlphaScreen (IIH6); 0% Pro5, 100% B10-LARGE cell signal. 360,000 tested, 0.22% active;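 active means activation of at least 8% versus controls, or a plate z-score of at least 8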;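 further: Pro5 are CHO cells carrying HIG-tagged alpha-DG that lacks glycosylation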
PHOSPHO1 block – inhibitors of human PHOSPHO1 phosphatase | Q8TCT1 | recombinant PHOSPHO1, absorbance phosphatase assay | inhibition, % at 13.3 µM | 290,000 tested, 1.1% active | AID 1565; in the data active means inhibition above about 60%
ALR inh – human ALR oxidase inhibition via reduced H2O2. P55789. purified ALR, DTT oxidation, H2O2 HRP-luminol luminescence. inhibition, % (concentration not given with the values). 290,000 tested, 3.8% active. AID 485317;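 active means mean replicate inhibition above about 79%, with every replicate also reaching it, limit read from the data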
rCAG binder conf – r(CAG) RNA repeat binding, confirmation. 4,300 tested, 70% active. TO-PRO-1 dye displacement fluorescence. shares compounds with rCAG binder. AID 652065. inhibition, % at 3 µM;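 active means inhibition above a per-plate cutoff, the mean inhibition of sample wells plus 3 SD, cut at about 35% in these data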;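 further: loss of TO-PRO-1 fluorescence as compound displaces dye from 1x1 AA loop RNA; 0% = DMSO only wells and 100% = 100 µM mitoxantrone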
dCAG dye counter – counter-screen for rCAG RNA binders: DNA CAG dye complex inhibitors. shares compounds with rCAG binder. d(CAG) DNA oligo TO-PRO-1 dye displacement, fluorescence. 4,300 tested, 94% active. inhibition, % at 3 µM;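 active means inhibition above its plate's cutoff, the mean test-well inhibition plus 3 SD, cut at about 4.8% in these data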;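 further: 0% = DNA dye mix with DMSO and 100% = 100 µM mitoxantrone; hits displace the dye from DNA and so lower well fluorescence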
Starred values were filed as active, the others as inactive; ? = inconclusive; · = no result given. Hits are enriched below; roughly 5.4% of the tested compounds scored in any of these assays.

SMILES	APOBEC3A inh	rCAG binder	APOBEC3G inh	aDG glyco up	PHOSPHO1 block	ALR inh	rCAG binder conf	dCAG dye counter
Nn1c(SCC(=O)Nc2ccccc2-c2ccccc2)nnc1-c1n[nH]c2c1CCC2	·	1	·	·	·	·	·	·
Cc1cc2nc(-c3cccc(Br)c3)c(Cc3cccc(Cl)c3)n2c(C)c1Br	·	40*	·	0	·	·	12	5.9*
CC(=O)N1CCc2cc(S(=O)(=O)NCCC(=O)Nc3cccc(C)c3)ccc21	0	0	-3	0	-14	-5	·	·
Cc1ccc(S(=O)(=O)NC(=O)C2(C)CCN2C(=O)c2ccccc2CCc2ccccc2)cc1 (configuration not stated)	·	48*	·	4	·	·	48*	14*
O=C(Nc1cccc(C(F)(F)F)c1)C(Sc1n[nH]c(=O)[nH]c1=O)c1ccccc1 (configuration not stated)	6	39*	6	0	12	6	38*	12*
O=C(Cc1ccc(Cl)cc1)Nc1cccc(C(=O)Nc2ccccc2C(=O)O)c1	-1	74*	-2	0	-12	11	64*	24*
CCOc1ccc(NC(=O)Cn2ncc3ccccc32)cc1	-1	-1	-5	0	-28	22	·	·
CCCCOc1ccc(C(=O)NCC(=O)N2CCN(C/C=C/c3ccccc3)CC2)cc1	·	2	·	0	·	·	·	·
C[C@@H]1CCCCO[C@@H](CN(C)C(=O)NC2CCCCC2)[C@@H](C)CN([C@H](C)CO)C(=O)c2cc(N(C)C)ccc2O1	·	7	·	·	·	·	·	·
O=C(O)CN1C(=O)/C(=C\c2ccccc2OCc2ccc(Cl)cc2)SC1=S	-3	74*	-7	0	16	58	84*	47*
O=C(O)COc1ccccc1/C=C1\SC(=Nc2ccc(F)cc2)N(c2ccc(F)cc2)C1=O	-1	40*	-9	0	-4	6	65*	24*
CCn1c(SCC(=O)Nc2ccc(NC(C)=O)cc2)nnc1C1CC1	5	-3	1	0	3	-10	·	·
O=C(CN1C(=O)c2cccc3cccc1c23)Nc1ccc(S(=O)(=O)Nc2nccs2)cc1	-2	67*	-12	·	-20	-30	47*	17*
COc1cc(OCc2ccc(C)cc2)ccc1CNC[C@H]1O[C@@H](n2cnc(C(N)=O)n2)[C@H](O)[C@@H]1O	·	0	·	1	·	·	·	·
OC(Cc1cccc(Br)c1)c1ncc(-c2ccccc2C(F)(F)F)[nH]1 (configuration not stated)	·	2	·	0	·	·	·	·
CC(C)OC(=O)c1c(NS(=O)(=O)c2ccccc2)sc2c1CCCC2	-1	35*	-2	0	-42	26	50*	14*
O=S1(=O)c2ccc(N3CC[C@H](O)C3)cc2O[C@H]2CCN1C2	·	4	·	·	·	·	·	·
Cc1nc2ccc(NC(=O)C3(C)CCCN(C(C)C)C3)cc2o1 (configuration not stated)	·	0	·	0	·	·	·	·
COC(=O)[C@@]12CCCCC3=C1N(CCC3)C(=O)[C@H]2CC(=O)NCCCCc1ccccc1	·	-3	·	·	·	·	·	·
COc1ccc2c(c1OC)C(=O)OC2Nc1nc(-c2cc3cc([N+](=O)[O-])ccc3oc2=O)cs1 (configuration not stated)	0	2	-4	0	-6	17	·	·
CCCSc1nnc(NC(=O)c2sc3nc(-c4cccs4)ccc3c2N)s1	-4	36*	-6	0	33	0	68*	33*
O=C(O)c1cc(S(=O)(=O)N2CCN(C(c3ccccc3)c3ccccc3)CC2)ccc1Cl	1	55*	-6	0	24	87*	49*	17*
CCCn1nc(C(=O)Nc2ccc(S(=O)(=O)Nc3nccs3)cc2)c2ccccc2c1=O	-1	65*	-5	0	-1	·	56*	23*
COc1ccc(-c2cn[nH]c2C)cc1	-4	-3	-9	0	7	-23	·	·
CN(CCc1ccccc1)C(=O)c1ccc2c(c1)ncn2C1CCCCC1	·	2	·	·	·	·	·	·
SMILES	APOBEC3A inh	rCAG binder	APOBEC3G inh	aDG glyco up	PHOSPHO1 block	ALR inh	rCAG binder conf	dCAG dye counter
COc1ccc(NC(=O)CSc2nnc(-c3ccncc3)n2CC2CCCO2)c(OC)c1 (configuration not stated)	2	-3	0	0	-17	-4	·	·
COc1ccc(O)c(C(=O)c2cnc3nc4ccccc4n3c2)c1	·	40*	·	0	-2	37	17	6.5*
CCc1ccc(-c2cc(C(=O)Nc3ccc(S(=O)(=O)NC(C)=O)cc3)c3ccccc3n2)cc1	2	58*	1	0	31	10	63*	29*
O=C(CCN1C(=O)/C(=C\c2cccs2)SC1=S)Nc1ccc(C(=O)O)cc1	-4	55*	-7	0	-21	·	40*	11*
Cc1ccc(SCC(=O)Nc2ccc(S(=O)(=O)Nc3nccs3)cc2)cc1	-1	49*	-6	0	1	-3	50*	15*
O=C(N/N=C/c1cc(Br)cc([N+](=O)[O-])c1O)c1ccc(NC(=O)c2ccc(F)cc2)cc1	2	43*	0	0	-1	4	78*	41*
CC1(C(=O)NCc2ccccc2)Cc2c(-c3ccc4c(c3)OCO4)ccnc2O1 (configuration not stated)	·	0	·	0	·	·	·	·
Brc1cc2c(cc1COc1ccc(-c3nn[nH]n3)cc1)OCO2	2	35*	-5	0	-4	98*	25	6.5*
CCOC(=O)c1csc(NC(=O)C2CCCN(S(=O)(=O)c3cc(OC)ccc3OC)C2)n1 (configuration not stated)	·	1	·	·	·	·	·	·
COC(=O)[C@]12C[C@H](CC(=O)N3CCCC3)C(=O)N(Cc3ccc4c(c3)OCO4)C1=C[C@H](C(C)(C)C)O[C@@H]2C	·	-1	·	·	·	·	·	·
Cc1cc(C(C)(C)C)cc(S(=O)(=O)Nc2ccc(O)c(C(=O)O)c2)c1C	1	57*	-1	0	31	?	23	5.3*
O=C(Nc1nc(-c2ccco2)c(-c2ccco2)s1)c1cnccn1	87	44*	80	·	·	-25	22	13*
c1ccc(-c2nc3ccccn3c2NC2CCCC2)nc1	0	-7	-2	2	10	?	·	·
Cc1cc(C)c2nc(NNC(=O)c3ccc(S(=O)(=O)N4CCCCC4)cc3)sc2c1	1	55*	0	0	-4	6	38*	15*
COC(=O)[C@]12C[C@H](CC(=O)N3CCOCC3)C(=O)N(CCc3ccc(OC)c(OC)c3)C1=C[C@H](C(C)C)O[C@@H]2C1CC1	·	-2	·	·	·	·	·	·
O=C(O)CN1C(=O)/C(=C\c2cccc(OCc3ccccc3F)c2)SC1=S	-1	84*	1	0	-4	42	75*	37*
O=C(Nc1ccc(Oc2ccccc2)cc1)C1CCCN1S(=O)(=O)c1cccc2cccnc12 (configuration not stated)	·	4	·	·	·	·	·	·
O=C(CNCc1ccccc1Cl)NCc1ccco1	-1	-1	-4	0	39	-1	·	·
